CHT block: inhibits the human high affinity choline transporter; Q9GZV3; CHT-expressing cells, membrane potential dye, choline response; stronger effect = lower value; B-score at 10 µM; actives 0.86% (n = 310,000);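 active = B-score over 3 SD under the library average, and starting fluorescence ratio not unusually high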;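 note: choline stimulus applied at its EC90 after an EC20 pre-addition; B-score computed on integrated fluorescence ratio after choline addition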
ANO1 block: blocks the mouse calcium-activated chloride channel TMEM16A; Q8BHY3; HEK293 TMEM16A/YFP iodide influx fluorescence, ionomycin; normalized B-score (activity score, 25-100; higher = stronger inhibition) at 10 µM; actives 1.2% (n = 310,000);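 active = ratio plate-corrected score three or more library SD toward inhibition, starting fluorescence score within five deviations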;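 note: score derived from kinetic fluorescence span divided by baseline fluorescence per well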
IDE inh: inhibitors of human insulin-degrading enzyme in cells | actives 0.41% (n = 320,000) | P14735 | inhibition, % at 5.59 µM | HEK cells, FAbetaB cleavage, fluorescence polarization;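 active = percent inhibition above the average of all tested compounds plus 3 SD, set per screening campaign, cut at about 16% in these data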;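 note: IDE supplied by intact live HEK cells; FP after avidin binding of uncleaved biotin substrate so inhibition keeps polarization high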
Target sequence (P14735 whole entry, looked up): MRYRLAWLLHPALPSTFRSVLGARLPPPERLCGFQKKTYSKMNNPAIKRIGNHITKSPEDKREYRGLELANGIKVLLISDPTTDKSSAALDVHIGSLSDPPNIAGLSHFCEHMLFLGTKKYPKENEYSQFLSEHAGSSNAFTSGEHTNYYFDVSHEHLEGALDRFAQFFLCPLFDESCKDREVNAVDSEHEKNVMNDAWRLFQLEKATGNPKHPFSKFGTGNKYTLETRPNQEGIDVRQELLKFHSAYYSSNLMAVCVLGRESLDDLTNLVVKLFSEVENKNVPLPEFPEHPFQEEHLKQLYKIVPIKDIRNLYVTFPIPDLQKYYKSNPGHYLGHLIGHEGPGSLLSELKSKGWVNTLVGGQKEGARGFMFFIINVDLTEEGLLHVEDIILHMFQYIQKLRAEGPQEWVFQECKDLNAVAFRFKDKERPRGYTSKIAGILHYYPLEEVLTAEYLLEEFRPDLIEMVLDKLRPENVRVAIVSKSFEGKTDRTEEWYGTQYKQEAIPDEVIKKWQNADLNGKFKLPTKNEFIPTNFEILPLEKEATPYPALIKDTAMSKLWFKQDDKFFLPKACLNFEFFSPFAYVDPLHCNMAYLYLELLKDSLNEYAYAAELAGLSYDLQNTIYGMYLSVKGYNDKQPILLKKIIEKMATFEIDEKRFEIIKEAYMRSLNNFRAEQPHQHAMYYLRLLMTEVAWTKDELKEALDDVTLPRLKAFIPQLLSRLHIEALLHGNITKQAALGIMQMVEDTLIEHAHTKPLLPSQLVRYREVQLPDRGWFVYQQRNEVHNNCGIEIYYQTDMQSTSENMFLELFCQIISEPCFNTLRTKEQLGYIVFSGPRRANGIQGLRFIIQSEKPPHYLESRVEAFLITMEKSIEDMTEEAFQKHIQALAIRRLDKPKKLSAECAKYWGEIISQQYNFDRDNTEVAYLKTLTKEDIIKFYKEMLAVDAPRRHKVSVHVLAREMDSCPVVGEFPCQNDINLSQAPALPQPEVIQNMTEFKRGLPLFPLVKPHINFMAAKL
ANO1 activ: activates or potentiates the mouse TMEM16A chloride channel | B-score at 10 µM | AID 623877 | actives 0.3% (n = 340,000) | HEK293 TMEM16A/YFP-H148Q/I152L, iodide quench fluorescence; stronger effect = lower value | Q8BHY3;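 active = fluorescence-ratio B-score plate-corrected deviation score at least 3 library SD below zero, with starting fluorescence score within 5 deviations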;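 note: channel opened by trigger with iodide after compound preincubation; score built on the fluorescence ratio of max minus min over baseline; more negative score means more quench and so TMEM16A activation or potentiation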
IDE cell activ: boosts human insulin-degrading enzyme activity in HEK cells; P14735; FAbeta-B cleavage, fluorescence polarization; 0% vehicle, 100% cell-free pure enzyme wells; activation, % at 5.96 µM; actives 0.073% (n = 340,000); AID 493087;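 active = activation above the mean of all tested compounds plus 3 SD, set per screening campaign, cut at about 17% in these data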
CHT PAM: allosteric activators of human choline transporter CHT; B-score at 10 µM; AID 488977; Q9GZV3; actives 0.49% (n = 310,000); CHT-expressing cells, membrane potential dye, choline EC20; stronger effect = higher value; LV-AA mutant CHT in HEK293 cells;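 active = initial fluorescence not abnormally high and integrated response B-score, plate-corrected, over 3 SD above library mean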
TMEM16A reconf: re-confirmation of mouse TMEM16A chloride channel inhibitors | HEK293 TMEM16A/YFP-H148Q, iodide quench fluorescence; ionomycin added to raise cell calcium | actives 39% (n = 2,300) | inhibition, % at 10 µM | AID 652189 | shares compounds with ANO1 block;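 active = mean duplicate percent inhibition, scaled so buffer wells are 0 and the reference blocker 100, over three buffer SD above buffer mean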
HEK293 Ca mobil: counter-screen for TMEM16A inhibitors: effect on calcium mobilization; shares compounds with ANO1 block; TMEM16A/YFP HEK293, Fluo4 calcium mobilization; calcium response (% of ionomycin), % at 10 µM; actives 2% (n = 2,300); AID 652231;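 active = duplicate-averaged calcium signal over 20% of the ionomycin maximum, relative to buffer baseline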;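 note: each well's signal is peak minus trough fluorescence divided by its pre-addition baseline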
Parental YFP cnt: acts in parental YFP-HEK293 cells lacking TMEM16A, counter-screen; shares compounds with ANO1 block; iodide YFP quench, ionomycin; YFP ratio F(max-min)/F0 at 10 µM; 2,300 tested, under 10 active; AID 652233;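 active = yellow fluorescent protein signal ratio exceeding the buffer control mean by over 5 SD of those controls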;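 note: ratio is mean of duplicate wells from kinetic YFP trace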
ClC-1 inh: blocks the rat ClC-1 voltage-dependent chloride channel; CHO ClC-1-YFP, iodide influx fluorescence quench; iodide control reads 0, buffer control 100; 2,300 tested, under 10 active; ratio percent, % at 10 µM; shares compounds with ANO1 block;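 active = duplicate-mean ratio percent above the mean of iodide-only control wells, which defines zero, plus 5 of their SD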;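 note: higher percent means stronger block of ClC-1 iodide influx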
A number is an active result; – = inactive; · = not tested or not shown. An excerpt weighted towards active compounds, which were near 2.7% of everything screened.

SMILES	CHT block	ANO1 block	IDE inh	ANO1 activ	IDE cell activ	CHT PAM	TMEM16A reconf	HEK293 Ca mobil	Parental YFP cnt	ClC-1 inh
Cc1cccc[n+]1CC(=O)/C=C1\N(C)c2ccccc2C1(C)C	–	–	–	–	–	–	·	·	·	·
CC(C)(CNC(=O)c1ccc([N+](=O)[O-])c(Cl)c1)CNC(=O)c1ccc([N+](=O)[O-])c(Cl)c1	–	100	–	–	–	–	–	–	–	–
Cc1onc(-c2c(F)cccc2Cl)c1C(=O)Nc1nc2c(s1)CCCC2	–	100	–	–	–	–	–	–	–	–
CC(C)CCN(C(=O)CNC(=O)c1ccco1)C(C(=O)NC1CCCCC1)c1ccco1 (centres undefined)	–	25	–	·	–	–	19.0%	–	–	–
CCC(C)N1C(=O)c2ccccc2C1C(=O)NC1CCCCCC1 (centres undefined)	–	25	–	–	–	–	–	–	–	–
CCC(C)C(NC(=O)C1CCC(C)CC1)C(=O)Nc1cc(OC)ccc1OC (centres undefined)	–	25	–	–	–	–	–	–	–	–
Cc1ccc(S(=O)(=O)N2CCN(C(=O)CN3CCOCC3)C2C(C)C)cc1 (centres undefined)	–	–	–	–	–	–	·	·	·	·
c1ccc(OCCSc2nnnn2C2CCCCC2)cc1	–	–	–	–	–	–	·	·	·	·
COc1ccc(NC(=S)NC(NC(=O)c2cccc(Cl)c2)C(Cl)(Cl)Cl)c([N+](=O)[O-])c1 (centres undefined)	–	25	–	–	–	–	–	–	–	–
CC1Cc2ccccc2N1C(=S)Nc1ccc(S(N)(=O)=O)cc1 (centres undefined)	–	100	–	–	–	–	–	–	–	–
CCN1CCN(C(c2cc3cccc(C)c3[nH]c2=O)c2nnnn2Cc2ccccc2)CC1 (centres undefined)	–	25	–	–	–	–	–	–	–	–
Cc1nc(N2CCN(C(=O)c3ccco3)CC2)c(C#N)c2c1CCCC2	–	–	–	–	–	–	·	·	·	·
COc1cccc(NC(=O)CN(C)C(=O)c2ccc3ccccc3c2)c1	–	–	–	–	–	–	·	·	·	·
O=C(NCCN1CCOCC1)c1ccc(Cl)c(S(=O)(=O)N2CCCCCC2)c1	–	–	–	–	–	–	·	·	·	·
Cc1ccc(C(=O)O/N=C2\CC3CCC2(C)C3(C)C)cc1 (centres undefined)	–	25	–	–	–	–	–	–	–	–
COc1ccc(N2CCN(C(=O)CSc3nnc4nc(C)cc(C)n34)CC2)cc1	–	25	–	–	–	–	–	–	–	–
COC(=O)c1ccc(-c2noc(CN(C)Cc3ccncc3C)n2)cc1	–	25	–	–	–	–	–	–	–	–
c1ccc(Nc2nc(NCC3CCCO3)c3ccccc3n2)cc1 (centres undefined)	–	100	–	–	–	–	–	–	–	–
O=C(Nc1ccc(Oc2cccnc2)nc1)c1ccc(C(F)(F)F)cc1	–	25	–	–	–	–	–	–	–	–
CC(=O)Nc1ccc(NC(=O)C(C)OC(=O)c2c(NC(C)=O)sc(C)c2C)cc1 (centres undefined)	·	·	–	–	–	·	·	·	·	·
O=C(c1ccc(F)cc1)N1CCC(c2ccccc2)C1 (centres undefined)	–	–	–	–	–	–	–	–	–	–
CC1CCCN(C(=O)c2cc(N3C(=O)C4C5CCC(C5)C4C3=O)ccc2Cl)C1 (centres undefined)	–	–	–	·	·	–	·	·	·	·
Cn1nccc1C(=O)NC1CCCc2c1cnn2-c1ccc(C(C)(C)C)cc1 (centres undefined)	–	25	–	–	–	–	28%	–	–	–
CSc1ccccc1OCc1cc(C(=O)N2CCC(c3ccncc3)CC2)no1	–	100	–	–	–	–	–	–	–	–
OC(CNCc1ccccc1)c1ccccc1 (centres undefined)	–	–	–	–	–	–	·	·	·	·
SMILES	CHT block	ANO1 block	IDE inh	ANO1 activ	IDE cell activ	CHT PAM	TMEM16A reconf	HEK293 Ca mobil	Parental YFP cnt	ClC-1 inh
CN1/C(=C\C(=O)COC(=O)c2ccc(O)cc2)C(C)(C)c2ccccc21	–	–	–	–	–	–	·	·	·	·
CN1/C(=C\C(=O)CN2C(=O)NC3(CCCCCC3)C2=O)C(C)(C)c2ccccc21	–	–	–	–	–	–	–	–	–	–
Cc1ccc(S(=O)(=O)N(Cc2ccccc2)Cc2ccco2)cc1	–	100	–	–	–	–	28%	–	–	–
Cc1nc(C)n(CC(C)C(=O)N2CCN(S(=O)(=O)c3ccccc3)CC2)n1 (centres undefined)	–	25	–	–	–	–	–	–	–	–
O=c1ccc(-c2ccc(S(=O)(=O)NCC3CCN(Cc4ccccc4F)CC3)s2)n[nH]1	–	–	–	–	–	–	·	·	·	·
CSc1nc(SCC(=O)NC(c2ccccc2)c2ccccc2)c2c3c(sc2n1)CN(C)CC3	–	–	–	–	–	–	·	·	·	·
CCOC(=O)c1[nH]cnc1C(=O)N1CCN(C(=O)OC(C)(C)C)CC1	·	·	–	–	–	·	·	·	·	·
C/C(=N\NC(=O)c1cccc(Cl)c1)C1C(=O)c2ccccc2C1=O	–	100	–	–	–	–	–	–	–	–
Cc1nc(C(F)(F)F)c(C(=O)NC(=O)Nc2ccc(OC(F)(F)F)cc2)s1	–	100	–	–	–	–	–	–	–	–
CCOC(=O)c1c(-c2ccccc2)csc1NC(=O)CSc1nc(N)cc(N)n1	–	25	–	–	–	–	30.5%	–	–	–
CC(C)NC(=O)N(C)C[C@@H]1Oc2c(NC(=O)Nc3ccccc3)cccc2C(=O)N([C@H](C)CO)C[C@H]1C	·	·	–	–	–	·	·	·	·	·
CCOc1cc(C)cc2oc(=O)cc(-c3ccccc3)c12	–	25	–	–	–	–	–	–	–	–
CCN(CC)S(=O)(=O)c1cccc(-c2nnc(SCc3nc4ccccc4s3)o2)c1	–	100	–	–	–	–	18%	–	–	–
Cc1ccc(C(=O)COC(=O)CCC(=O)Nc2cccc(Cl)c2)cc1[N+](=O)[O-]	–	100	–	–	–	–	–	–	–	–
O=C(Nn1c(C2CCCCC2)nc2ccccc2c1=O)c1ccc(Cl)c([N+](=O)[O-])c1	–	25	–	–	–	–	22%	–	–	–
CCN(C(=O)COn1nnc2ccc(S(=O)(=O)N(C)C)cc21)C1CCS(=O)(=O)C1 (centres undefined)	·	·	–	–	–	·	·	·	·	·
CC(NC(=O)c1cccc(S(=O)(=O)N2CCN(Cc3ccccc3)CC2)c1)c1ccc(Cl)cc1 (centres undefined)	·	·	·	–	–	·	·	·	·	·

High-throughput results: PubChem, several laboratories
